ATXN viability = cell viability loss in ATXN counter-screen | Potency, µM (titrated, usually from 56.7 µM), actives largely listed as cytotoxic | 400,000 tested, 0.49% active | S2 cells (HEK-293 line with an ATXN2-luciferase reporter) viability, CellTiter-Fluor protease fluorescence, 24 h; also: nearly all actives have a fitted effect of over 40% in size
HepG2 tox = kills HepG2 cells in TGF-b inhibitor counter-screen; HepG2 CAGA-GFP viability, ATP luminescence, 18 h; Potency, µM (highest dose often 46.1 µM), without a hit: top-dose activity change, negative = cytotoxicity, most hits filed as cytotoxic; 410,000 tested, 0.76% active; AID 588856
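HepG2 CAGA-GFP cells (1000/well, DMEM with 1% FBS) received compound, then TGF-beta at 500 pg/mL final, and were incubated 18 hours at 37 degrees C. Viability was read by CellTiter-Glo luminescence. Media-only wells were set as complete cell-killing and DMSO as no toxicity.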
TGFb SMAD3 inh = blocks TGF-b signaling; AID 588855; HepG2 CAGA-GFP TGF-b/SMAD3 reporter, GFP fluorescence, 18 h; TGF-beta stimulated, 500 pg/mL final; Potency, µM (top dose mostly 46.1 µM), without a hit: at the highest dose activity, negative = inhibition, usual class: inhibitors; 410,000 tested, 1.2% active; also: % is scaled to controls: 0 for no effect and ±100 for the full control effect; nearly all actives have a fitted effect of over 65% in size
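Inhibition of TGF-beta-driven CAGA-GFP reporter expression in HEPG2 cells is measured by cellular GFP fluorescence after 18 h stimulation with 500 pg/mL recombinant TGF-beta in 1% FBS medium at 37 degrees C.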
ATXN2 expr inh = ATXN2 expression inhibition | HEK-293 ATXN2-luciferase reporter, luminescence, 24 h | Potency, µM (highest dose often 57 µM), for inactives: at the top dose activity change, negative = inhibition, hits mostly inhibitors | 360,000 tested, 0.72% active; also: % is scaled to controls: 0 for no effect and ±100 for the full control effect; nearly all actives have a fitted effect of over 55% in size
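ATXN2-luciferase reporter cells (luciferase flanked by upstream and downstream ATXN2 gene portions) were treated 24 h at 37 °C with compounds at up to 57 uM. SteadyGlo luminescence gave expression; GF-AFC fluorescence gave viability.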
Starred values were filed as active, the others as inactive; i = inactive; ? = inconclusive; nt = no result given; ! = not confirmed by another sample. Most compounds without a hit are left out; they make up all but 2.3% or so of the library. Calls follow the shape of the dose curve; as a rule, active = well fitted curve in the direction sought with a large enough effect; inconclusive = small, poorly fitted or top-dose-only effect, or another doubt; inactive = no such curve, though single readings can be large; an effect the other way counts as inactive or inconclusive. Potency is read from the fitted curve at half-maximal effect.

SMILES	ATXN viability	HepG2 tox	TGFb SMAD3 inh	ATXN2 expr inh
O=C(O)[C@@H](O)[C@H](O)[C@H](O)[C@@H](O)C(=O)O (tested in a mixture with another compound)	i	nt	nt	nt
CN1CCCC(CNC(=O)c2cnn(-c3nccc(-c4cccs4)n3)c2C2CC2)C1 (centres undefined)	i	nt	nt	nt
O=C(c1ccco1)N1CCNCC1	i	nt	nt	-1%
O=C(C=C=Nc1ccccc1)C(=O)N=C=Cc1ccccc1	28µM*	-55%	?	?
CC(C)NC(=O)[C@@H]1C[C@@H](Sc2nc3ccccc3[nH]2)CN1C1Cc2ccccc2C1	i	nt	nt	nt
CCCS(=O)(=O)c1ncc(Cl)c(C(=O)N2CCN(c3ccc(OC)cc3)CC2)n1	nt	4.5µM*	4µM*	nt
CCOC(=O)c1sc(N(Cc2ccccc2)C(=O)COC(=O)c2ccc(O)cc2)nc1C	i	-97%	13µM*	?
COc1cc2c(cc1N)-c1ccc(N)cc1C2=O	?	-2%	-4%	nt
Cc1c(C(=O)NCC2COCCO2)cnn1-c1ncc2c(n1)-c1ccccc1CC2 (centres undefined)	i	nt	nt	nt
O=C(NCCCN1CCOCC1)c1cnn(-c2ncc3c(n2)-c2ccccc2CC3)c1C1CC1	i	nt	nt	nt
C[N+]1(CC(=O)c2ccc(I)cc2)CCCc2ccccc21 (centres undefined)	nt	-41%	-14%	nt
CN(C)CCC(=O)N1C/C(=C/c2ccccc2)C(=O)/C(=C\c2ccccc2)C1	4.2µM*	-126%	2µM*	2.1µM*
CC(C)CC1C(=O)N(Cc2cn(CCC3OCCO3)nn2)CCS(=O)(=O)N1Cc1ccc(-c2cccc(CO)c2)cc1 (centres undefined)	i	-24%	0%	-6%
CC1(C)CC(=O)C2=C(C1)NC(Nc1nc3ccccc3o1)=NC2c1ccccc1 (centres undefined)	nt	6%	8%	nt
CCN(CC)c1ccc(N=Nc2nn(C)c(C)c2[N+](=O)[O-])cc1	13µM*	-6%	3%	0%
CCCCN(C)CC(O)Cn1cc(/C=C/C(=O)c2ccc(C)cc2)c2ccccc21 (centres undefined)	nt	13µM*	18µM*	nt
CCN(c1cccc2ccccc12)S(=O)(=O)c1cccs1	i	-34%	?	0%
CCCCCCCOc1ccc(CC(=O)NO)cc1	nt	4%	16%	nt
Cc1ccc(NC2=C(NC(=O)c3ccccc3)C(=O)c3ccccc3C2=O)cc1Cl	?	16µM*	11µM*	-8%
C[C@@H]1CN(Cc2ccc3c(c2)CN(Cc2cccn2-c2ccccn2)CCO3)C[C@H](C)O1	i	nt	nt	nt
CC1SC(=S)N(c2ccc(N(C)C)cc2)C1=O (centres undefined)	i	-75%	16µM*	-21%
Cc1ccc(NS(=O)(=O)c2ccc3c(c2)C(=O)c2ccccc2C3=O)c(C)c1	i	3%	-8%	-5%
N=c1n(CCO)c2ccccc2n1CCOc1ccc(F)cc1	i	5%	21%	-17%
COc1ccc(-n2nc(C(N)=O)c3c2C(=O)N(c2ccc(N4CCCCC4=O)cc2)CC3)cc1	nt	nt	nt	5%
Cc1cnc(-n2ncc(C(=O)NCCN3CCOCC3)c2C(C)C)nc1-c1ccc(F)cc1	i	nt	nt	nt
SMILES	ATXN viability	HepG2 tox	TGFb SMAD3 inh	ATXN2 expr inh
CCn1c(CNC(C)=O)nnc1SCC(=O)c1ccc(Br)cc1	i	22µM*	-21%	0%
CCCCCCCCCCC[N+](C)(C)CC/C=C1/c2ccccc2Sc2ccc(Cl)cc21	11µM*	20µM*	?	nt
Cc1ccccc1N=Cc1cccc(O)c1O	?	-56%	16µM*	-13%
O=C(Nc1nc2cc3c(cc2s1)OCCO3)c1ccco1	?	-64%	8%	8.9µM*
O=C(c1cncs1)N(Cc1cc2cc3c(cc2nc1N1CCOCC1)CCC3)CC1CCCO1 (centres undefined)	i	nt	nt	nt
CN(C)c1ccc(N=Cc2cccc3ccccc23)cc1	nt	-19%	?	nt
O=C(CN1C(=O)CCC1=O)c1ccc(-c2ccccc2)cc1	i	5%	-1%	17%
CC(C)Oc1ccc(F)cc1-c1cc(C(=O)N2CCc3ccccc3C2)[nH]n1	?	-33%	14µM*	?
CCOc1ccc(NC(=O)c2nc(S(=O)(=O)Cc3ccccc3C)ncc2Cl)cc1	nt	-101%	13µM*	nt
CCSc1nc(-c2ccccc2)nc(C(Cl)Cl)n1	?	7.1µM*	5.6µM*	?
C[C@H](CO)N1C[C@H](C)[C@@H](CN(C)Cc2ccccc2)Oc2c(NC(=O)c3ccncc3)cccc2C1=O	i	-27%	-14%	-17%
CN1CCN(Cn2cc(/C=C/C(=O)c3ccccc3)c3ccccc32)CC1	?	-59%	13µM*	151%
O=C(CCl)N1c2ccccc2Sc2ccc3ccccc3c21	?	11µM*	14µM*	nt
Clc1cccc2c1Sc1ccccc1CC2N1CCNCC1 (centres undefined)	?	-110%	?	?
COCCn1ccc2c(OCC(=O)Nc3cccc(NC(C)=O)c3)cccc2c1=O	i	18µM*	-4%	3%
C/C(=N\NC(=O)c1cccc2ccccc12)c1ccccn1	3.5µM*	-11%	3.2µM*	?

Bioassay records as filed in PubChem.
